Source: ChEMBL document CHEMBL3988442, “University of Dundee, Small-Polar-MMV Screening Library” (2021)
Out of some 38,000 compounds screened, about 1,200 (3.2%) showed an effect of 50% or more. The median lay at about -58%. Only a selection was taken, and strong results are over-represented in it overall.

system: Plasmodium falciparum; experiment: Calibr Malaria Delayed Death Assay SOP; format: functional, organism-based; set-up: scale not given: in the data most compounds retested in dose-response had high values; settings: concentration 4.99e-06 (unit not given; other assays of the set use mol/L)

| Compound | Percent Effect |
| --- | --- |
| CCC(NC(=O)CC(F)(F)F)c1ccccc1OCC(=O)N1CCCC1 (configuration not stated) | 15.61% |
| CN(C)CCN(C)C[C@@H]1CN(Cc2cccc(O)c2)C[C@@H]1CO | -40.55% |
| CSc1nc2ccsc2c(=O)n1CC(=O)N1CCCCC1C (configuration not stated) | -137.7% |
| CC(C)(NCc1ccc(C#N)cc1)c1ccc2c(c1)OCO2 | -3.807% |
| OC1(CNc2ccc(F)cc2)CCNCC1 | 9.673% |
| Cn1c2ccc(F)cc2c2ncn(CCN3CCOCC3)c(=O)c21 | -139.8% |
| CCNC(=O)C1CCCN(C(=O)Nc2ccc3c(c2)CCCN3C)C1 (configuration not stated) | 9.496% |
| CC(O)CN1CCC(CN(C)Cc2cc(F)cc3cccnc23)CC1 (configuration not stated) | 86.77% |
| CC(O)CN1CCC(CN(C)CCC(=O)NC2CCCC2)CC1 (configuration not stated) | -87.19% |
| CC1(C)CCN1C(=O)c1cc(F)cc2[nH]cnc12 | -143.1% |
| Cn1cc(C2CC(=O)NC23CCN(C(=O)NC2CC2)CC3)cn1 (configuration not stated) | -54.83% |
| Cc1ccc(CN2CC[C@H]3CO[C@H](CN4CCCC4)[C@H]3C2)o1.O=C(O)C(F)(F)F.O=C(O)C(F)(F)F | 27.44% |
| CN1CCCN(c2nccc(-c3cc(C(=O)O)ccn3)n2)CC1 | -114.4% |
| CCOc1cccc(CNc2ccccc2Cl)c1O | -149% |
| CC(=O)NCCC(=O)NCC1(c2c(F)cccc2F)CCCC1 | -84.52% |
| Cc1cc(C[S+]([O-])CC(=O)NCc2ccccc2)no1 (configuration not stated) | -44.89% |
| COCCNC(=O)NCc1ccc(OC(C)C)c(F)c1 | -81.14% |
| CCN(C(=O)CN1CCCC1c1ccc(OC)cc1)c1ccccc1 (configuration not stated) | 17.94% |
| C=C(C)CN1CCC(NC(=O)Nc2ccc(F)c(C(N)=O)c2)CC1 | -90.89% |
| O=C1N(Cc2cccc(F)c2F)CCCC1(O)CNCc1ccccn1 (configuration not stated) | 0.3162% |
| CC(=O)c1cnc(N(C)Cc2cc(C)cc(C)n2)nc1C | 10.35% |
| Cc1ccccc1C1CCN(CCNC(=O)CS(C)(=O)=O)C1 (configuration not stated) | -6.702% |
| Fc1ccc(CNCc2cc(Br)c3c(c2)OCO3)cc1 | -20.04% |

| Compound | Percent Effect |
| --- | --- |
| CCOc1ccc(Cl)cc1C(C(=O)O)N1CCCC1 (configuration not stated) | -0.3366% |
| O=C(c1cc(C2CC2)no1)N1C[C@H]2CC[C@@H]1CN(Cc1ccccn1)C2 | 5.083% |
| COCCN1C[C@@H]2[C@@H](OC)CCN(Cc3ccncc3)[C@@H]2C1.O=C(O)C(F)(F)F.O=C(O)C(F)(F)F.O=C(O)C(F)(F)F | 24.39% |
| CCc1ccccc1OCCNCCc1c[nH]cn1 | 69.73% |
| CC(C)CCNC(=O)NC(C)c1nncn1C (configuration not stated) | -95.25% |
| COc1ccc2nnc(CCC(=O)Nc3nc4c(s3)CCC4)n2n1 | -9.679% |
| COCC(=O)N(Cc1ccc2[nH]ccc2c1)C1CC1 | -74.09% |
| CCC(c1ccc(F)cc1F)N1CCN(CCO)CC1 (configuration not stated) | 33.11% |
| CN1CC(c2ccccc2)CC2(CCN(Cc3ncc[nH]3)CC2)C1 (configuration not stated) | 82.67% |
| CCC1=N[C@@]2(CC[C@@H]3CN(Cc4ccccc4F)C[C@@H]32)C(=O)N1CC.O=C(O)C(F)(F)F | 37.33% |
| Cc1ccc(NC2CCN(C(=O)c3ccc(C#N)cc3)CC2)nn1 | -90.82% |
| Cc1[nH]nc(CCC(=O)N2CCc3c(nc[nH]c3=O)C2)c1C | -169.9% |
| COc1cc2c(cc1CN1CCCCC1CN1CCOCC1)CCC2 (configuration not stated) | 64.85% |
| Cl.O=C1CC2(CCCNC2)C(=O)N1Cc1ccccc1 (configuration not stated) | -18.54% |
| Cc1cn2c(n1)C(CNCC1=Cc3cc(Cl)ccc3OC1)CCC2 (configuration not stated) | 87.8% |
| Cc1cc(N(C)CCCn2cccn2)nc(N)n1 | 23.74% |
| O=C(CCc1cccs1)Nc1ccnn1C1CCS(=O)(=O)C1 (configuration not stated) | -51.38% |
| COC(=O)CN1Cc2cc3c(cc2NCCC1=O)OCO3 | -54.83% |
| Cc1ccc(NCCCc2c(C)noc2C)nn1 | -93.73% |
| O=C1OCCN1CCCN1CCCC1c1ccc(O)cc1 (configuration not stated) | -1.685% |
| CNC(=O)CNC(=O)Nc1cc(-c2ccccc2)ns1 | -97.73% |
| O=C(Nc1cn[nH]c1)NC1CCN(c2ccccc2OC(F)F)C1 (configuration not stated) | -124.3% |
| Cc1ccc(CN2CC[C@@]3(O)CCN(S(=O)(=O)N(C)C)C[C@H]3C2)cc1C | 52.24% |

| Compound | Percent Effect |
| --- | --- |
| Cn1cc(CNC(=O)C2CCCN(Cc3cccc(F)c3)C2)cn1 (configuration not stated) | -63.48% |
| Cc1nc(C)n(CC2CCCN(Cc3noc(C)n3)C2)n1 (configuration not stated) | -83.37% |
| CC(C)N(C)[C@@H]1CCN(Cc2ccoc2)[C@H]1Cc1ccccc1 | 9.124% |
| COc1ccc(C)cc1NC(=O)Nc1cnc(N2CCOCC2)nc1 | 6.993% |
| Cc1cc(=O)[nH]c(=O)n1-c1ccccc1Br | -82.44% |
| Cc1cc(CN(C)CC2CCCN(CCc3ccc(Cl)cc3)C2)[nH]n1 (configuration not stated) | -73.95% |
| CN1CCN([C@@H]2CCN(Cc3cccc(-n4cccn4)c3)C[C@H]2O)CC1 | -47.29% |
| O=C(Cc1ccccn1)N1C[C@H]2CN(Cc3ccccn3)C[C@H]2C1 | -76.72% |
| CCc1[nH]c2c(CNc3cncc(C(=O)N(C)C)n3)cc(C)cc2c1C | -71.53% |
| Cn1cc(CN2CCCC(CCc3ccc(F)c(F)c3)C2)cn1 (configuration not stated) | 69.99% |
| Cc1cccc(N2CCN(C(=O)C3CC4(CCNCC4)CN3)CC2)n1 (configuration not stated) | -69.89% |
| CCC(CO)N(Cc1ccsc1)Cc1cccc(O)c1 (configuration not stated) | 67.4% |
| O=C(O)C(F)(F)F.O=C(O)C(F)(F)F.c1cc(CN2CCCC3(COCCN(Cc4c[nH]nn4)C3)C2)cs1 (configuration not stated) | 27.82% |
| CCS(=O)(=O)N1CCC2(CN(Cc3ccc(C)o3)C2)C1 | -57.27% |
| Nc1ccc(C(=O)N2C[C@@H]3CC[C@H](C2)N(Cc2ccccc2)C3)cn1 | -23.45% |
| N#CC1COCCN1C(=O)c1ccc2[nH]cnc2c1 (configuration not stated) | -106.6% |
| O=C(NCC(O)c1ccsc1)Nc1cccs1 (configuration not stated) | -26.53% |
| CC(C)OCCC(=O)N1CCN(CC(O)c2ccccc2)CC1 (configuration not stated) | -51.21% |
| C=C/C=c1\c(=C/C)oc2c(NCc3ccccc3)ncnc12 | -45.75% |
| NC(=O)C1CCN(CCCNC(=O)Nc2nncs2)CC1 | -69.85% |
| N#Cc1ccc(NCc2cccc(OCC3CCCO3)c2)nc1 (configuration not stated) | -77.93% |
